Inconclusive results are not listed. Calls of active or inactive are those of the source. Calls follow the shape of the dose curve; as a rule, active = well fitted activation curve with a large enough effect in the repeat runs; inconclusive = weak or mixed curves; inactive = flat fitted curve, though single readings scatter.
experiment: A CellTox Green Cytotoxicity Assay to monitor cytotoxicity in HEK293 cells - 8 hour (AID 1224884); details: CellTox Green fluorescence; series mostly up to 76.8 µM; cytotoxicity increase: at the top concentration; also: nearly all actives have a fitted effect of over 35% in size
Excerpt: National Center for Advancing Translational Sciences [NCATS]
NIH Chemical Genomics Center [NCGC]
U.S. Environmental Protection Agency [EPA]
National Institutes of Environmental Health Sciences [NIEHS]
National Toxicology Program [NTP]
Cell-based models are critical for drug discovery. Determining the natural cytotoxic effects resulting from test compounds is an essential research activity. A CellTox Green Cytotoxicity Assay to monitor cytotoxicity in real time of continues cell culture during 40 hours of the compound treatment was used to screen Tox21 10K library compounds in Hek293 cells. CellTox Green Cytotoxicity Assay is a nonlytic, homogeneous, biofluorescent method to measure cytotoxicity in cell culture after experimental manipulation. The assay system uses a proprietary asymmetric cyanine dye that is excluded from viable cells but preferentially stains the dead cell's DNA. […] Viable cells produce no appreciable increases in fluorescence. Therefore, the fluorescence signal produced by the binding interaction with dead cell DNA is proportional to cytotoxicity.
The mixture of Hek293 cell suspension and reagents were dispensed at 600cells/6 ul/well in 1536-well tissue culture treated black solid bottom plates using a Multidrop dispenser. After the assay plates were incubated at a 37 C/5% CO2 incubator for 5 hours, 23 nL of compounds dissolved in DMSO, positive and negative controls was transferred to the assay plate by a pintool work station. The plates were incubated at 37 C for 40 hours. The fluorescence intensity were measured at 0h, 8h, 16h, 24h, 32h and 40h time points using ViewLux plate reader during compound treatment.
% is scaled to controls: 0 for no effect and ±100 for the full control effect.

SMILES | cytotoxicity increase
Nc1nc2c(ncn2CCC(CO)CO)c(=O)[nH]1 | -15% [at 35.3 µM] (inactive)
CC(=O)NC(Cc1ccccc1)C(=O)O (stereo not given) | -8.66% [at 35.3 µM] (inactive)
CN(C)C(=O)Nc1ccccc1 | -2.83% (inactive)
CC(=O)O[C@H](CC(=O)[O-])C[N+](C)(C)C | -1.95% (inactive)
O=C(O)c1cccc(C(=O)O)n1 | -0.79% (inactive)
COC(=O)CCCC(=O)O | -16.1% (inactive)
CC(C)(C)C(=O)/C=C/c1ccc(Cl)cc1 | 3.17% (inactive)
CCCCCCC(=O)OCC | -9.57% (inactive)
CCn1c(=O)c2c(nc(/C=C/c3ccc(OC)c(OC)c3)n2C)n(CC)c1=O | -3.73% [at 35.3 µM] (inactive)
CC1(C)SC(C)(C)SC(C)(C)S1 | 27.3% (inactive)
O=C(O)CCNC(=O)c1ccc(N=Nc2ccc(O)c(C(=O)O)c2)cc1 | -15.5% [at 35.3 µM] (inactive)
OCCN1C[C@H](O)[C@@H](O)[C@H](O)[C@H]1CO | -13.1% [at 35.3 µM] (inactive)
COc1nc(C)nc(N)n1 | 9.77% (inactive)
C#CC(O)CCCCC (stereo not given) | -12.1% (inactive)
CC(C)(O)c1ccccc1 | 2.27% (inactive)
CN(C)CCOC(c1ccc(Cl)cc1)c1ccccn1 (stereo not given) | 3.25% [at 35.3 µM] (inactive)
NC(=O)CCCCC1CCSS1 (stereo not given) | -12.4% [at 35.3 µM] (inactive)
Nc1[nH]c(=O)ncc1F | -3.81% [at 35.3 µM] (inactive)
CCCCCOC(=O)Nc1nc(=O)n([C@@H]2O[C@H](C)[C@@H](O)[C@H]2O)cc1F | -0.0079% [at 35.3 µM] (inactive)
NS(=O)(=O)c1cc2c(cc1Cl)NC(CSCc1ccccc1)=NS2(=O)=O | -7.83% [at 35.3 µM] (inactive)

SMILES | cytotoxicity increase
COc1cc(C)cc(O)c1 | -10.9% (inactive)
CCOC(=O)Cn1c(=O)sc2cccc(Cl)c21 | 0.208% (inactive)
COc1cc(C(=O)N2CCOCC2)cc(OC)c1OC | 5.94% [at 35.3 µM] (inactive)
CCN1CCN(c2cc3c(cc2F)c(=O)c(C(=O)O)cn3C2CC2)CC1 | 0.794% [at 35.3 µM] (inactive)
C1C2OC2C2C1C1CC2C2OC12 (stereo not given) | 1.92% (inactive)
C#CC(C)(O)CC(C)C (stereo not given) | -10.7% (inactive)
Cc1onc(-c2ccccc2)c1-c1ccc(S(N)(=O)=O)cc1 | 0.86% [at 35.3 µM] (inactive)
CCCCCCCCCCCl | -5.47% (inactive)
NS(=O)(=O)c1cc2c(cc1C(F)(F)F)NC(Cc1ccccc1)NS2(=O)=O (stereo not given) | 3.4% [at 35.3 µM] (inactive)
CC1=CCC2C(C1)C2(C)C (stereo not given) | 8.58% (inactive)
Cc1c(F)cc2c(=O)c(C(=O)O)cn3c2c1CCC3C (stereo not given) | -5.8% [at 35.3 µM] (inactive)
CCC(C)OC(=O)N1CCCCC1CCO (stereo not given) | -1.4% (inactive)
CCCCNc1ccccc1 | -7.34% (inactive)
CCO[Si](C)(OCC)OCC | -1.23% (inactive)
Oc1ccc2c(c1)OC[C@@H](N1CCC(O)(c3ccc(F)cc3)CC1)[C@H]2O | -12.6% [at 35.3 µM] (inactive)
C1=C\CC/C=C\CC/C=C\CC/1 | 1.87% (inactive)
CNc1ncnc2nc[nH]c12 | -15.8% (inactive)
CC1CCN(CCCC(=O)c2ccc(F)cc2)CC1 | 1.93% [at 35.3 µM] (inactive)
O=S(=O)(c1cccc2cnccc12)N1CCCNCC1 | 0.288% [at 35.3 µM] (inactive)
O=C(O)c1ccccc1-c1ccc(C(F)(F)F)cc1 | 0.0927% [at 35.3 µM] (inactive)
